Source: PubChem BioAssay (Tox21)
Records with an inconclusive call do not appear. A call without a number means that no potency is given here. Active and inactive are the calls of the source. Unless noted, calls come from the whole dose curve; as a rule, active = well fitted curve in the direction sought with a large enough effect in the repeat runs; inconclusive = weak or mixed curves; inactive = no such curve, though single readings can be large; an effect the other way counts as inactive or inconclusive.

Assays:
[1] = qHTS assay to identify small molecule agonists of the androgen receptor (AR) signaling pathway in the presence of an antagonist - cell viability counter screen (AID 1259379); details: MDA-kb2 viability, CellTiter-Fluor, 16 h; series mostly up to 92.4 µM;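 note: MDA-kb2 human breast cancer cells carrying an MMTV luciferase reporter; nearly all actives have a fitted effect of over 25% in size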
Method in brief: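 Counter screen for cell viability run in parallel with the AR agonist-mode luciferase assay. MDA-kb2 cells were co-treated with nilutamide (3.0uM final) and compounds, then incubated 16 hr at 37C, and CellTiter-Fluor fluorescence was measured.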

[2] = qHTS assay to identify small molecule agonists of the estrogen receptor beta (ER-beta) signaling pathway - cell viability counter screen (AID 1259380); details: ER-beta-bla HEK293T viability, CellTiter-Glo luminescence, 16 h; series mostly up to 92.4 µM; note: nearly all actives have a fitted effect of over 30% in size; note: potency is the fitted concentration of half-maximal effect
Method in brief: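 In this qHTS counter screen, HEK293T cells carrying an ER-beta/UAS beta-lactamase reporter, grown in 2% charcoal-stripped FBS, received compound for 16 hr; ATP-based CellTiter-Glo luminescence was then read after 30 min at room temperature.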

[3] = qHTS assay to identify small molecule antagonists of the estrogen receptor beta (ER-beta) signaling pathway - cell viability counter screen (AID 1259382); details: ER-beta-UAS-bla HEK293T viability, CellTiter-Glo luminescence, 16 h; series mostly up to 92.4 µM;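 note: HEK293T cells carrying ER-beta-UAS-bla reporter stimulated with estradiol; nearly all actives have a fitted effect of over 55% in size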
Method in brief: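 HEK293T ER-beta-UAS-bla, 2% charcoal-stripped FBS; compounds + 1nM E2 16 hr 37C; CellTiter-Glo luminescence, 30 min RT.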

[4] = qHTS assay to identify small molecule agonists or antagonists of the thyroid stimulating hormone receptor (TSHR) signaling pathway - wild type cell line counter screen (AID 1259384; calls by dose curve); details: HEK293 wild type, cAMP HTRF counter-screen, stronger effect = higher value; series mostly up to 92.4 µM
Method in brief: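 Wild-type Hek293 cells, 800/well, 18 h at 37C, then compound with Ro20-1724 for 30 min RT. cAMP by HTRF (cAMP-d2/anti-cAMP cryptate), 1 h RT, fluorescence read. 15 concentrations, triplicates.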

[5] = biological target: Thyrotropin receptor (Homo sapiens) (UniProt P16473); assay: qHTS assay to identify small molecule antagonists of the thyroid stimulating hormone receptor (TSHR) signaling pathway (AID 1259385; calls by dose curve; note: nearly all actives have a fitted effect of over 20% in size; note: potency is the fitted concentration of half-maximal effect); details: TSHR-HEK293 cAMP HTRF, TSH-stimulated antagonist mode; series mostly up to 92.4 µM
Method in brief: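 TSHR-HEK293 cells (800/well) plated 18 h, then compounds with Ro20-1724 and TSH at 1.5 ng/mL final, 30 min at room temperature. cAMP quantified by HTRF (cAMP-d2/anti-cAMP-cryptate, 1 h); 15 concentrations in triplicate.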

[6] = qHTS assay to identify small molecule agonists of the estrogen receptor alpha (ER-alpha) signaling pathway in the presence of an antagonist - cell viability counter screen (AID 1259386); details: VM7Luc4E2 viability, CellTiter-Fluor fluorescence, 22 h; series mostly up to 92.4 µM;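 note: cells exposed to compounds for 22 h at 37 °C before the viability read; nearly all actives have a fitted effect of over 30% in size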
Method in brief: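 Steps: 5-day stripped-FBS culture; seed and incubate 24hr; add ICI-182,780 (10.0nM final); pin 15-point compound titration; incubate 22hr at 37C; add CellTiter-Fluor at 21hr; read fluorescence.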

[7] = biological target: Progesterone receptor (Homo sapiens) (UniProt P06401); assay: qHTS assay to identify small molecule agonists of the progesterone receptor (PR) signaling pathway (AID 1346784; calls by dose curve; note: nearly all actives have a fitted effect of over 30% in size); details: PR-UAS-bla HEK293T, beta-lactamase FRET ratio, 16 h; series mostly up to 92.4 µM
Method in brief: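 Agonist mode, quantitative HTS format in a HEK 293T line expressing a UAS-controlled beta-lactamase reporter; 16 hr compound exposure at 37C in 2% charcoal-stripped FBS, then LiveBLAzer B/G FRET fluorescence.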

[8] = biological target: Progesterone receptor (Homo sapiens) (UniProt P06401); assay: qHTS assay to identify small molecule antagonists of the progesterone receptor (PR) signaling pathway (AID 1346795; active = well fitted inhibition curve with a large enough effect in the signal ratio in the repeat runs, not every such curve was filed as active; the % refers to the signal ratio; note: potency is the fitted concentration of half-maximal effect); details: PR-UAS-bla HEK293T, beta-lactamase FRET ratio, 16 h; series mostly up to 92.4 µM
Method in brief: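 HEK293T PR-UAS-bla reporter cells in charcoal-stripped serum (2%) received compound after a 6 hr settling period, followed by R5020 agonist at 1 nM final; 16 hr incubation preceded the FRET substrate step and fluorescence measurement.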

Chain of Progesterone receptor (Homo sapiens) (P06401 whole entry, looked up): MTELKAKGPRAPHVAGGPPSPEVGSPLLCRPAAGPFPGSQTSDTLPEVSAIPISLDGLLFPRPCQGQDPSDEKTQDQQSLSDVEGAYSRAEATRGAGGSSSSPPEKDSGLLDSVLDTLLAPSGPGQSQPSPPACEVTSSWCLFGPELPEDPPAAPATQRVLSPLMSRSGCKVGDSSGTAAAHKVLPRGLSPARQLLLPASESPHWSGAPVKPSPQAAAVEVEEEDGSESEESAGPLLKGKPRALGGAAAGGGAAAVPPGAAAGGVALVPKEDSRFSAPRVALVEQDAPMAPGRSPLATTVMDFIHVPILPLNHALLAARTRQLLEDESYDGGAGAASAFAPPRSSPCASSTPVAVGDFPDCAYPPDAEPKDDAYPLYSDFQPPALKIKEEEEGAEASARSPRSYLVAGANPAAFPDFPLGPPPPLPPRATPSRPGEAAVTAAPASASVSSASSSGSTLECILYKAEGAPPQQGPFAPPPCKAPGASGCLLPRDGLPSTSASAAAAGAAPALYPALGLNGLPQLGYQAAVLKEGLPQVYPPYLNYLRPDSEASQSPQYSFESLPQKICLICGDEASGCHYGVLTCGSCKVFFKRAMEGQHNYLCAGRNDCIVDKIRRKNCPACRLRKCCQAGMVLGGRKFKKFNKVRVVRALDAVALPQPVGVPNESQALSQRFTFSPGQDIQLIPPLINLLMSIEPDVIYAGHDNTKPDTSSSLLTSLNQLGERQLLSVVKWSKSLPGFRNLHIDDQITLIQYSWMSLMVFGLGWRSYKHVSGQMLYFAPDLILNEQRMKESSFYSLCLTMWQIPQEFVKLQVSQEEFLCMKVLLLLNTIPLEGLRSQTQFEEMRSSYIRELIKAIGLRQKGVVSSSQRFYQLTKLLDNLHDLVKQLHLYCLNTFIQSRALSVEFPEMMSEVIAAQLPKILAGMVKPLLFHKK
Chain of Thyrotropin receptor (Homo sapiens) (P16473 whole entry, looked up): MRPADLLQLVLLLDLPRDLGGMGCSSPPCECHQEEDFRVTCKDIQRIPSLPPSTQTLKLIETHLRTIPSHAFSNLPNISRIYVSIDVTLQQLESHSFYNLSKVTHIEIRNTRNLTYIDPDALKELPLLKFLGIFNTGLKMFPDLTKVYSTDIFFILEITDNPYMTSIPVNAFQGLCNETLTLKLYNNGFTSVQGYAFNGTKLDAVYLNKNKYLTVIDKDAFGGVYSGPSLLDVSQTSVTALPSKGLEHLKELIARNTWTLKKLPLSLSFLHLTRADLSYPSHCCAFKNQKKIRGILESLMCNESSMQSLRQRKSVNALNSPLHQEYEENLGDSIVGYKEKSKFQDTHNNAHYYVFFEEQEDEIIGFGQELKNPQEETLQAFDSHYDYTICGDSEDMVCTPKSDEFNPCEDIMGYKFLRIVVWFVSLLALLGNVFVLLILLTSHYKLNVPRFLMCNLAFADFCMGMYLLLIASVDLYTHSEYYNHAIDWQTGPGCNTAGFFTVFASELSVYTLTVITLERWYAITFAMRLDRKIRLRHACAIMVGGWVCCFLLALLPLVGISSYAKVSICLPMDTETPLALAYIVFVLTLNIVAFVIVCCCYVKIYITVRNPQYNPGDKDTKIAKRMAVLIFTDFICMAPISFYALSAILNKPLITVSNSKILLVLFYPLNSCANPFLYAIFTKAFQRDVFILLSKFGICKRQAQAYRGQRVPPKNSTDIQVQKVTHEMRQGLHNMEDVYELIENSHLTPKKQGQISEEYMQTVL

Compound | Potency [1] | Potency [2] | Potency [3] | outcome [4] | Potency [5] | Potency [6] | Potency [7] | Potency [8]
COc1ccc(Cl)cc1C(=O)NCCc1ccc(S(=O)(=O)NC(=O)NC2CCCCC2)cc1 | inactive | 48.6 µM (active) | inactive | inactive | inactive | inactive | inactive | inactive
O=C(CC(C(=O)OC1CCCCC1)S(=O)(=O)O)OC1CCCCC1 (stereo not drawn) | inactive | inactive | inactive | inactive | inactive | inactive | inactive | inactive
CCCSc1ccc2nc(NC(=O)OC)[nH]c2c1 | inactive | inactive | inactive |  |  | inactive | inactive | 4.86 µM (active)
CCCCC(CC)COC(=O)C(C#N)=C(c1ccccc1)c1ccccc1 (stereo not drawn) | inactive | inactive | inactive | inactive | 61.1 µM (active) | inactive | inactive | 8.63 µM (active)
CN(C)CCC(c1ccccc1)c1ccccn1 (stereo not drawn) | inactive | inactive | inactive | inactive | inactive | inactive | inactive | inactive
CCCCC(CC)CO (stereo not drawn) | inactive | inactive | inactive | inactive | inactive | inactive | inactive | inactive
CCCCCCCCC/C=C/CC1CC(=O)OC1=O (stereo not drawn) | inactive |  | inactive | inactive | inactive | inactive | inactive | inactive
